# High-throughput results: PubChem, Broad Institute
# Rows were chosen to be rich in hits. Some 2.9% of all compounds tested hit in one or more screens of this group.
# NSD2 HMT inh – NSD2 (human) methyltransferase inhibition | actives 0.54% (n = 310,000) | inhibition, % at 12.5 µM | NSD2 peptide methylation, AlphaScreen, 120 min | AID 743445; in the data active = inhibition above about 50%
# MITF TRPM1 inh – reduces MITF-dependent TRPM1 promoter luciferase signal; SK-MEL-5 TRPM1 promoter luciferase, 24 h; inhibition, % at 12.5 µM; actives 0.83% (n = 330,000); AID 488899;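 active = mean inhibition across replicates of 60% or more, whatever share of single replicates reaches that level; inconclusive = some that reach 60%, reason not given; inactive = mean inhibition across replicates below 60%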
# Wnt act – Wnt/beta-catenin pathway activation | AID 743398 | actives 1.2% (n = 300,000) | activation, % at 9.35 µM | Wnt/beta-catenin reporter cell assay, activator, plate reader; in the data active = activation above about 30%, passing the limit was not always enough; inconclusive = no clear call, values can overlap the other calls
# PfHsp90 set2 – reduces growth (ATP signal) of yeast expressing P. falciparum Hsp90; S. cerevisiae expressing PfHsp90, BacTiter-Glo ATP, 48 h; yeast lacking PDR1 and PDR3 efflux regulators; inhibition, % at 9.4 µM; actives 0.32% (n = 310,000); AID 504621;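 active = every replicate shows inhibition above about 80%, whatever the replicate mean, limit read from the data; inconclusive = mean inhibition reaches the set limit but some replicate falls short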
# MITF TRPM1 HTS – MITF TRPM1 promoter activation in melanoma cells; SK-MEL-5 TRPM1-promoter luciferase, 24 h; % of positive control, neutral wells = 0; activation, % at 12.5 µM; actives 0.75% (n = 300,000); AID 588334;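 active = mean activation of at least 80% with every replicate also reaching 80%; inconclusive = mean reaches 80% but some replicate falls short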
# N-glyco inh – N-linked glycosylation inhibition | actives 0.23% (n = 360,000) | D54 ERlucT glycosylation luciferase reporter, 24 h; percent of 100 nM tunicamycin response | AID 588692 | reporter increase, % at 12.5 µM;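 active = mean luciferase reporter signal, scaled so untreated is 0 and the glycosylation-blocking control 100, at or above a set limit in every replicate; inconclusive = mean reaches the limit but not every replicate does; inactive = mean below the limit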;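 also: luciferase carries N-glycosylation sites so blocking glycosylation raises the light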
# Hits are given with their value; n = inactive; u = inconclusive; x = no result shown.
SMILES,NSD2 HMT inh,MITF TRPM1 inh,Wnt act,PfHsp90 set2,MITF TRPM1 HTS,N-glyco inh
CCOc1ccc(-c2nnc(-c3cccs3)o2)cc1OCC,n,n,x,x,x,n
O=S(=O)(O)c1cc(O)c(N=Nc2ccc(O)cc2O)c2ccccc12,92.4,n,n,n,n,n
Cc1cc(O)c(C(=O)/C=C/c2cccc([N+](=O)[O-])c2)c(=O)o1,n,n,n,n,x,n
COCc1ccc(-c2c(-c3cc(OC)cc(OC)c3)oc(=O)c3cc(OC)c(OC)cc23)cc1,x,n,n,n,n,n
COc1ccc(C(=O)NOCc2ccccc2)cc1,x,n,n,n,n,n
Cc1cc(C(=O)COC(=O)c2ccc[nH]c2=O)c(C)n1C1CC1,n,n,n,n,n,n
COC(=O)c1sccc1-c1ccc(C(N)=O)o1,n,x,x,x,x,x
Cc1cc(NC(=O)CSc2nc(-c3cccs3)cc(C(F)(F)F)n2)no1,n,n,x,n,n,n
CCOC(=O)C1CCN(c2ccc(-c3cccs3)nn2)CC1,n,n,38.0,n,83.5,n
O=C(CN1CCOCC1)Nc1ccc(-c2nc3ccccc3[nH]2)cc1,n,n,x,n,84,n
CCc1ccc(OCC(=O)NNC(=S)NC(=O)C2CC2)c(Br)c1,n,n,n,108,n,n
Nc1ncnc2c1ncn2[C@@H]1O[C@H](COP(=O)(O)OP(=O)(O)OP(=O)(O)O)[C@@H](O)[C@H]1O,x,n,n,88,n,n
CC(C)CC1NC(=O)N(CC(=O)c2ccc3c(c2)OCCO3)C1=O (stereo not given),n,n,33.1,x,x,n
CCCCC(=O)N(C)c1c(C)nc2ccc(C(=O)N3CCN(S(=O)(=O)CC)CC3)cn12,n,x,n,x,x,n
Cc1cccn2c(=O)c3cc(C(=O)NCCc4ccccc4)c(=N)n(Cc4ccco4)c3nc12,n,n,n,n,n,n
CC1=C(CC(=O)c2ccccc2)C(=O)c2ccccc2C1=O,n,66,n,x,n,n
O=C(OCC(=O)N1CCCCC1)c1ccc2c(c1)C(=O)N(Cc1ccco1)C2=O,n,n,n,n,n,n
CSc1ncc(C(=O)Nc2cccc(C)c2C)c(C)n1,n,n,n,n,n,n
CCn1c(SCC(=O)Nc2ccc(S(=O)(=O)Nc3cc(C)nc(C)n3)cc2)nc2sc(C)c(C)c2c1=O,n,x,x,x,x,x
Cc1cc(NC(=O)c2ccco2)sc1C,n,n,62,n,104,n
O=C(Cc1ccc(NC2=NC3CS(=O)(=O)CC3S2)cc1)NCCc1ccccc1 (stereo not given),x,x,n,n,x,n
COc1ccc(-c2sc3ccccc3c2/C=C/c2ccc(OC)c(OC)c2)cc1,x,n,n,n,n,n
O=C(NCCN1CCOCC1)c1cc(-c2ccc(Br)cc2)on1,n,n,x,n,n,n
Oc1ccc2ccccc2c1N=Nc1ccccn1,n,n,n,125,x,n
Cc1cc(C)cc(NC(=O)N2CCN(Cc3nc4ccccc4c(=O)[nH]3)CC2)c1,n,x,x,x,x,x
SMILES,NSD2 HMT inh,MITF TRPM1 inh,Wnt act,PfHsp90 set2,MITF TRPM1 HTS,N-glyco inh
COc1ccccc1C(=O)NC1CCCCN(Cc2ccc(Cl)cc2)C1=O (stereo not given),n,x,x,x,x,x
O=C(CSc1ccccc1)Nc1ccc(-c2nc3ccccc3[nH]2)cc1,n,n,n,n,n,n
Cc1ccc(NC(=O)/C=C/c2cccc(C(F)(F)F)c2)cc1,n,n,n,n,n,n
CCC(C)(C)C(=O)O[C@H]1C[C@@H](C)C=C2C=C[C@H](C)[C@H](CC[C@@H]3C[C@@H](O)CC(=O)O3)[C@H]21,x,n,n,n,n,45
CC(C(=O)OCC(=O)Nc1ccc(S(=O)(=O)N2CCCCC2)cc1)N1C(=O)c2ccccc2C1=O (stereo not given),n,n,x,n,n,n
Cn1c(SCn2nnc3ccccc3c2=O)nc2ccccc2c1=O,n,x,x,x,x,x
CCCc1cc(C(=O)Nc2cccnc2)no1,x,x,41,n,x,n
O=S(=O)(CC(CN1CCCCC1)N1CCCCC1)c1ccc2ccccc2c1 (stereo not given),n,74.9,n,n,n,n
C[C@H](c1ccccc1)N1C[C@@H](COCc2ccccc2)Oc2cccc(Oc3ccccc3)c2S1(=O)=O,x,x,n,x,x,x
COc1ccc(C(=O)NCCn2ccc3ccccc32)cc1,x,n,x,n,97.6,n
COc1cc(OC)c2c(-c3cccc(-c4cccc(C)c4)c3)cc(=O)oc2c1,x,n,n,n,n,n
COc1cc(/C=C/C(=O)OCC(=O)c2ccc[nH]2)ccc1O,n,x,n,x,x,n
C=CCNC(=O)/C(=C/c1cccc([N+](=O)[O-])c1)NC(=O)c1ccccc1,n,n,n,n,n,n
O=C(/C=C/c1cccc([N+](=O)[O-])c1)c1ccc2c(c1)OCCO2,n,n,n,n,n,31
O=c1oc2ccc(Br)cc2cc1-c1nc2ccccc2o1,n,n,n,n,n,n
CCOc1ccccc1C(=O)Oc1ccc2ccc(O)cc2c1,n,x,x,x,x,x
[O-][n+]1ccc(C(O)c2ccccc2)cc1 (stereo not given),n,n,n,n,x,n
Cc1ccccc1CN1C(=O)c2ccccc2S1(=O)=O,n,n,n,n,n,n
CC(=O)SC(C[N+](=O)[O-])c1cn(C(C)=O)c2ccccc12 (stereo not given),x,106,x,124,n,n
O=C(NNC(=O)c1ccccc1F)c1ccc(S(=O)(=O)N2CCCCC2)cc1,n,n,n,n,n,n
O=C(OCC#CCSc1nnc(-c2cccc3ccccc23)o1)c1cccc(C(F)(F)F)c1,n,x,x,x,x,x
O=C(Nc1scc(-c2ccccc2)c1C(=O)O)c1ccco1,n,n,n,n,n,n
Cc1ccc(NCCN(C)C)c2c(=O)c3cc(O)ccc3sc12,n,93,n,n,n,62
O=C(Nc1ccc(OCC(F)(F)C(F)F)c(C(F)(F)F)c1)c1ccc(Cl)cc1,n,67.6,x,n,n,n
COC(=O)N1C[C@H](Oc2ncccn2)[C@H]2C[C@@H]1c1ccccc1O2,x,x,n,x,x,x
SMILES,NSD2 HMT inh,MITF TRPM1 inh,Wnt act,PfHsp90 set2,MITF TRPM1 HTS,N-glyco inh
CCc1nc2ccc(C(=O)NCCc3c[nH]c4ccccc34)cn2c1N(C=O)CCC(C)C,n,x,n,x,x,64
C=C(C)Cn1c(SCC(=O)N/N=C(\C)c2ccc(Br)cc2)nnc1-c1ccc(Br)cc1,n,x,x,x,x,x
COc1cccc(C(=O)N[C@@H](Cc2cccnc2)C(=O)N2CCC[C@H]2C(=O)NCc2ccccc2)c1,x,x,n,x,x,x
C/C(=C\C(=S)Nc1ccccc1)Nc1ccc2ccccc2c1,n,n,52,n,n,n
O=C(Nc1cc(-c2ccccc2)cs1)c1ccco1,x,n,44,n,110,n
CN(C(=O)c1ccco1)c1nc(-c2ccccc2)cs1,n,n,n,n,130,n
Fc1ccc2c(Cl)c(-c3nnc(-c4cccs4)o3)sc2c1,n,n,44,x,x,n
Cc1ccc2nc(-c3ccccc3)c(Cc3cccc(Cl)c3)n2c1,x,x,41,x,x,n
COc1cccc2cc(-c3nc4ccccc4o3)c(=O)oc12,n,n,42,n,n,n
CCN(CC)c1ccc2cc(C(C)=O)c(=O)oc2c1,n,n,n,n,n,n
CC(C)(C)c1ccc(C(=O)c2c[nH]c(C(=O)NCCCn3ccnc3)c2)cc1,n,n,x,x,n,n
C(=C/c1ccccc1)/c1ccccc1,x,x,n,x,x,x
CC(=O)Nc1cccc(-c2ccnc3c2CC(C)(C(=O)Nc2cccc(C(C)=O)c2)O3)c1 (stereo not given),n,x,n,x,x,30
CCN(CC)c1ccc(C(=C2C=CC(=[N+](CC)CC)C=C2)c2ccccc2)cc1,n,109,n,147,n,n
O=C(N/N=C/c1cccc(OCc2ccccc2)c1)c1cccs1,n,n,38.6,n,x,n
